Type in all cases: functional
In assay [1] the target is Solute carrier family 2, facilitated glucose transporter member 1 (Homo sapiens) (UniProt P11166). The assay can be described thus: ST_JUDE_LEISH: Cytotoxicity at 2uM final concentration against transgenic Leishmania Mexicana promastigotes LmGLUT1 that are glucose transport deficient and complemented with the human glucose transporter GLUT1. Activity is measured by DNA content using SYBR green in vitro.

The target in assay [2] is Hexose transporter 1 (Plasmodium falciparum) (UniProt O97467). Nature of the assay: ST_JUDE_LEISH: Cytotoxicity at 2uM final concentration against transgenic Leishmania Mexicana promastigotes LmPfHT that are glucose transport deficient and complemented with the Plasmodium falciparum hexose transporter. Activity is measured by DNA content using SYBR green in vitro.
Assay [3] deals with Glucose transporter (Leishmania mexicana) (UniProt O61059). The assay can be described thus: ST_JUDE_LEISH: Cytotoxicity at 2uM final concentration against transgenic Leishmania Mexicana promastigotes LmGT2 that are glucose transport deficient and complemented with the L. Mexicana glucose transporter 2. Activity is measured by DNA content using SYBR green in vitro.

Sequence of Solute carrier family 2, facilitated glucose transporter member 1 (Homo sapiens) (P11166 whole entry): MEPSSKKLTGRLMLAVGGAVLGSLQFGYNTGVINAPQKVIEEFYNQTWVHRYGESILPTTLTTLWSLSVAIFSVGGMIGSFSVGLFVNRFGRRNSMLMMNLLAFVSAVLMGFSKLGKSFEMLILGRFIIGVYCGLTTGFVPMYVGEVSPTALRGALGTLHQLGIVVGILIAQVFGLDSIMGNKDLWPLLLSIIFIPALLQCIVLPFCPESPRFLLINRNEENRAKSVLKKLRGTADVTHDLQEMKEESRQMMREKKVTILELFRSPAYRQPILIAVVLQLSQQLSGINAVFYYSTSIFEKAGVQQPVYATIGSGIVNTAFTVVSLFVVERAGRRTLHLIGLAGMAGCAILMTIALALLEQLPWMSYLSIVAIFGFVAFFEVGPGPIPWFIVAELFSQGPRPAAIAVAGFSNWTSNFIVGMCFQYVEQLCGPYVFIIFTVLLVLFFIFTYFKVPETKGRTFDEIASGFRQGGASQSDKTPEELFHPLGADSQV

In the case of `CCN(CC)CCN(Cc1ccc(-c2ccc(C(F)(F)F)cc2)cc1)C(=O)Cn1c(CCc2ccc(F)cc2)nc(=O)c2sccc21`, the inhibition – broadly, the relative decrease from the control value, in per cent – turned out to be 2.57% in assay [1], 1.22% in assay [2] and 2.92% in assay [3].
Consider `c1ccc2c(C3CCN(CCCCOc4ccc5c(c4)CCN(C4CCC4)CC5)CC3)c[nH]c2c1`, for which the inhibition in assay [1] was -2.06%; in assay [2], 3.7%; in assay [3], 4.47%.
Consider `COc1ccc2nc3cc(Cl)ccc3c(NCc3ccccc3)c2c1`, for which the inhibition in assay [1] was 2.39%; in assay [2] it was 2.92%; in assay [3], -0.49%.
Take `CCn1ccc2c(N3CCCS3(=O)=O)cc(C(=O)N[C@@H](Cc3ccccc3)[C@H](O)CNC3CCCCC3)cc21`: the results for the inhibition in assay [1], in assay [2] and in assay [3] were -0.74%, 1.64% and 5.33%, respectively.
In the same order, the values of `O=C(NCC1CC1)C1CCN(C(c2ccc(Cl)cc2)c2ccc(Cl)cc2)CC1` are 0.44%, 1.5% and -2.15%.
For the compound `COc1ccc(NC(=O)c2ccc(-c3nc(-c4ccc(Cl)cc4)cs3)cc2)cc1N1CCN(C)CC1`, the results for the inhibition in assay [1], in assay [2] and in assay [3] were 0.97%, 0.94% and 0.9%, respectively.
In the same order, the values of `Cc1cccc2nc(-c3ccc(-c4ccc(CN5CCCCC5)cc4)cc3)[nH]c12` are 19.2%, 18.6% and 10.2%.
Take `CCC(=O)N(c1ccccc1)C1CCN(CCCC(NC(=O)Nc2cc(C(F)(F)F)cc(C(F)(F)F)c2)c2ccc(Cl)c(Cl)c2)CC1` (stereo unspecified): the inhibition in assay [1] is -1.01%; in assay [2], 0.47%; in assay [3] it was 0.22%.
As to `Cc1nc2nc(N)nc(N)c2c(C)c1Cc1ccc(C(N)=O)cc1`, the inhibition in assay [1] amounted to 1.68%; in assay [2], 1.64%; in assay [3], 0.21%.
In the same order, the values of `NC(=O)Nc1ccc2cn[nH]c2c1` are -0.02%, 0.57% and 0.33%.
Turning to `CN(C(=O)Nc1ccc(C(F)(F)F)cc1)C1CCN(CCCCCNC(=O)/C=C/c2ccc(Cl)c(Cl)c2)CC1`, the inhibition stood at 4.18% in assay [1], 2.6% in assay [2] and 0.47% in assay [3].
In the same order, the values of `O=C(Nc1cccc(-c2ccc(-c3nc4cc(F)ccc4[nH]3)cc2)c1)Nc1ccc(F)c(F)c1F` are 2.86%, 4.09% and -1.44%.

These data come from ChEMBL document CHEMBL3433997, “St. Jude Leishmania screening dataset” (2016).
